# Most compounds without a hit are left out; they make up all but 9% or so of the library.
# IMPase inh – qHTS Assay for Identifying the Cell-Membrane Permeable IMPase Inhibitors; Inositol monophosphatase 1 (Rattus norvegicus), P97697; CHO-M1 cells, IP1 accumulation, HTRF TR-FRET ratio; inhibition (IP1 accumulation), % at 46.1 µM; 120,000 tested, under 10 active; AID 901, 2007; active = well fitted curve in the direction sought with a large enough effect in the signal ratio, not every such curve was filed as active; inconclusive = small, poorly fitted or top-dose-only effect, or a change in a side signal; inactive = no such curve, though single readings can be large or run the other way; the % refers to the signal ratio;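 note: cells stimulated with carbachol in lithium chloride buffer; plate controls were DMSO basal wells for no effect and reference inhibitor wells for full effect; higher means more IMPase inhibition seen as more IP1 and lower FRET ratio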
# Target sequence (P97697 whole entry, looked up): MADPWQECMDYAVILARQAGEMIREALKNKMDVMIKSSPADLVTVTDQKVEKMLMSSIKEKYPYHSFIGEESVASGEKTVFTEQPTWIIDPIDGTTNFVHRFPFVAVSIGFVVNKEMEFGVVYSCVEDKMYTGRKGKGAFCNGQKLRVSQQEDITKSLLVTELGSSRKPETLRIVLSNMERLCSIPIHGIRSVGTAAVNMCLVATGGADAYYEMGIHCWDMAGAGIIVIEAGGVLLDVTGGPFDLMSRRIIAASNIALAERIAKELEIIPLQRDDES
#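 In this qHTS, compounds (final up to 46 uM) act on CHO-M1 cells that are then activated through the M1 receptor with carbachol, in pH 7.4 buffer containing 50 mM LiCl, for 30 min. IP1 accumulation is quantified by the IP-One immunoassay.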
# ALDH1A1 inh – qHTS Assay for Inhibitors of Aldehyde Dehydrogenase 1 (ALDH1A1). Aldehyde dehydrogenase 1A1 (Homo sapiens), P00352. Purified ALDH1A1, NADH fluorescence, propionaldehyde substrate. Potency, µM (titrated, usually from 75.3 µM), without a hit: at the highest dose activity, negative = inhibition, most hits filed as inhibitors. actives 7.3% (n = 220,000). AID 1030, 2008;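 note: potency is the fitted concentration of half-maximal effect; plate controls were no enzyme wells and a reference inhibitor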
# HPGD inh – qHTS Assay for Inhibitors of HPGD (15-Hydroxyprostaglandin Dehydrogenase). 15-hydroxyprostaglandin dehydrogenase [NAD(+)] (Homo sapiens), P15428. purified HPGD, NADH fluorescence kinetic, PGE2 substrate. Potency, µM, for inactives: at the top dose activity change, negative = inhibition, actives largely listed as inhibitors. actives 4.3% (n = 150,000). AID 894, 2007; note: potency is the fitted concentration of half-maximal effect
# Target sequence (P15428 whole entry, looked up): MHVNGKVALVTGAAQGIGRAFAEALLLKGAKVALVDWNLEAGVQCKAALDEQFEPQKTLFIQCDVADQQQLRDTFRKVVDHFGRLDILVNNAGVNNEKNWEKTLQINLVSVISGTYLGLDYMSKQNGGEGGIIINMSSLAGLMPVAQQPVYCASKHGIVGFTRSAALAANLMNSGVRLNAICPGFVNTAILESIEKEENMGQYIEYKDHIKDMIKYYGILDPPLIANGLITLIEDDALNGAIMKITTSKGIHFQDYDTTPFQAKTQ
#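 NADH formation kinetics: reaction with 30 uM PGE2 and 1 mM NAD+ (final), 20 nM enzyme, Tris-HCl pH 8 with Tween 20, after 15 min compound preincubation at room temperature. Fluorescence change, last versus first of five reads.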
# An asterisk follows results filed as active; ? = inconclusive; . = no result shown; [ ] = another dose, or the depositor's remark. Unless noted, calls come from the whole dose curve; as a rule, active = well fitted inhibition curve with a large enough effect (not every such curve was filed as active); inconclusive = small, poorly fitted or top-dose-only effect, or another doubt; inactive = no such curve, though single readings can be large or run the other way. Unless noted, % is set by controls: 0 for no effect and ±100 for the full control effect.
SMILES,IMPase inh,ALDH1A1 inh,HPGD inh
CCCc1cc(=O)[nH]c(-n2[nH]c3c(c2=O)CCCC3)n1,11,24µM*,22µM*
Cc1csc(=Nc2ccccc2)n1Cc1ccco1,.,15µM*,.
Cn1c(=O)c(=O)n(C)c2cc(S(=O)(=O)Nc3ccc4c(c3)OCCO4)ccc21,-5,-2%,25µM*
Cc1ccc(C)c(/C(O)=C2/C(=O)C(=O)N(CCN3CCOCC3)C2c2ccco2)c1 (stereo not given),-6,10µM*,?
N=C(N)SCCc1ccncc1,.,18%[13.5 µM],-2%
CCn1c2ccccc2c2cc(NS(=O)(=O)c3ccc(C)cc3)ccc21,-1,-9%,-16%
CCCC(C(=O)O)N1C(=O)/C(=C/c2cccn2C)SC1=S (stereo not given),5,-2%,18µM*
Cc1cc(C(=O)NCCC2=CCCCC2)ccc1[N+](=O)[O-],.,25µM*,.
COc1ccc2c(c1)O[C@H](c1ccc3c(c1)OCO3)[C@@H](OC(=O)NCCc1ccc(OC)c(OC)c1)C2=O,.,4%,-11%
Cc1ccc2nc(C3CCCN3Cc3nc(CCC(C)C)no3)[nH]c2c1 (stereo not given),.,-5%,.
O=C1CCCC(C(C(=O)OCc2ccccc2)C(=O)OCc2ccccc2)C1 (stereo not given),.,-7%,-28%
CCOC(=O)C(C)n1cnc2c(nnn2Cc2ccc(C)cc2)c1=O (stereo not given),5,9%,-8%
CCOc1cc(/C=N/NC(=O)C(=O)NC)cc(Br)c1O,.,11%,-15%
O=C1CCCN1CCCNC(=S)Nc1ccccc1Cl,.,8%,.
COc1ccc2c(OC)cc(-c3ccccc3)nc2c1,27,?,-27%
Cc1sc(NC(=O)c2ccc(=O)n(C)n2)nc1-c1ccccc1,.,28µM*,.
O=C(Nc1ccccc1N1CCOCC1)c1cccc([N+](=O)[O-])c1,.,5%,-9%
Cc1oc(-c2ccccc2Cl)nc1CSc1nc2c(c(=O)[nH]1)CCC2,.,-8%,2.8µM*
COc1ccc(-c2nc(-c3ccccc3)c(Nc3ccc4ccccc4c3)o2)cc1,.,?,-8%
COc1ccc(C(=O)NC(Nc2ccccc2)C(Cl)(Cl)Cl)cc1 (stereo not given),8,-3%,-1%
COc1ccc(CCNc2ccc(C)cc2)cc1,-2,-7%,-9%
CC(=O)Nc1cn(-c2ccccc2)nc1-c1ccccc1,.,2%,.
CC(C(=O)N1CCN(c2ccc(Cl)cc2)CC1)c1ncc(C(F)(F)F)cc1Cl (stereo not given),3,14%,-5%
C/C(=N\Nc1ccc(F)cc1F)c1ccc(N2CCOCC2)cc1,.,16µM*,.
C/C(=N\Nc1nc2c(s1)CCCC2)c1ccc(Cl)cc1,10,28µM*,-14%
SMILES,IMPase inh,ALDH1A1 inh,HPGD inh
COc1ccc(CN(C)CC(=O)Nc2ccccc2-c2ccccc2)c(OC)c1,.,2.8µM*,.
CCc1ccc(NC(=O)CC2NCCNC2=O)cc1 (stereo not given),-2,7%,-12%
Cc1cccc(-c2nc3c(cnn3-c3ccccc3)c(=O)n2-c2cccc(Cl)c2)c1,2,.,.
CCC(C(=O)OC)n1cnc2c(nnn2-c2cccc(Cl)c2)c1=O (stereo not given),2,-7%,20µM*
Oc1cc(O)c2c(c1)O[C@@H](c1ccc(O)c(O)c1)[C@H](O[C@@]1(c3cc(O)c(O)c(O)c3)Oc3cc(O)cc(O)c3[C@H](O)[C@@H]1O)C2,.,9%[13.5 µM],-14%
Cc1ccccc1C(=O)NCC(=O)NNC(=S)NC(=O)c1ccccc1C,.,-1%,25µM*
NC(=O)CC[C@H](NC(=O)OCc1ccccc1)C(=O)OCc1ccc(Cl)cc1,.,6%,-13%
COc1cccc(N2C(=O)C3CCCN3C2c2ccc(N(C)C)cc2)c1 (stereo not given),5,1µM*,-12%
NS(=O)(=O)c1ccc(NC(=S)NC2CCCCCC2)cc1,.,?,-12%
O=C(CCl)N(Cc1ccccc1)c1ccccc1,.,0.079µM*,.
CC(C)CCn1nnnc1CN1CCN(C(c2ccccc2)c2ccccc2)CC1,.,14µM*,.
Cc1nnc(SCC(=O)N2CCOCC2)s1,-7,11%,-6%
CCCCC(O)(CCCC)C(=O)NN(C(=O)OCC)c1ccccc1,-3,-11%,2%
CNC(=O)c1sccc1-n1cccc1,1,-5%,-7%
O=[N+]([O-])c1cccc(/C([O-])=C(/C(=S)Nc2cccc3ccccc23)[n+]2ccccc2)c1,5,2%,?
O=S(=O)(Nc1cccc(S(=O)(=O)N2CCOCC2)c1)c1ccc2c(c1)OCCO2,.,25µM*,.
CCCSC1=C(C#N)C(c2ccc(O)c(OC)c2)CC(=O)N1 (stereo not given),0,-2%,-12%
O=C1c2ccccc2C(=O)N1OCc1cccc(Cl)c1,0,-1%,-2%
COC(=O)C12CC3(CCC4C5C(C(OCc6ccccc6)C41)C52)OCCO3 (stereo not given),.,11%[13.5 µM],.
Cc1ccc(-n2c(Cc3cccs3)nnc2SCC(=O)Nc2ccc(F)c(F)c2)cc1,1,?,-5%
O=C(CN1CCOCC1)Nc1ccc(N2CCN(c3ccccc3)CC2)c(F)c1,.,-5%,.
CCN1CCN(Cc2nc(N)nc(Nc3ccc(C)c(C)c3)n2)CC1,-7,-12%,-7%
COCCn1cc(C(=O)c2cc(Br)ccc2O)cc(C#N)c1=O,.,-11%,.
Cc1cccc(N2CCN(S(=O)(=O)c3ccc4c(c3)CCN4C(=O)CCC(=O)O)CC2)c1C,-1,11%,-5%
COc1ccc(-n2nnnc2SCC(=O)c2cccc(OC)c2)cc1,0,3%,-7%
SMILES,IMPase inh,ALDH1A1 inh,HPGD inh
Cc1c(Cl)cnc(NC(=O)COC(=O)CCc2nc3ccccc3s2)c1Cl,2,5%,-11%
Cc1ccc(OCC(=O)N/N=C\c2cn(Cc3ccccc3)c3ccccc23)cc1C,.,13µM*,?
Cn1cc(CNCc2ccc(-n3cccn3)cc2)c(-c2ccccc2F)n1,.,13%,.
CC(=O)c1ccc(Nc2ccc(-c3ccccc3C)nn2)cc1,.,7.1µM*,.
Cc1cccc(C(=O)NCC2CCCO2)c1 (stereo not given),?,-1%,?
Cc1ccc(S(=O)(=O)Nc2ccc(S(=O)(=O)NC(C)(C)C)cc2)cc1,3,?,-10%
O=C(CCn1c(=O)c2ccccc2n(CC(=O)Nc2cccc(F)c2)c1=O)NCCc1ccccc1,-3,.,.
Fc1cccc(NC(=S)NCCN2CCOCC2)c1,.,7%,-5%
O=C(NC(Cc1cc(=O)[nH]c2ccccc12)C(=O)O)c1ccc(Cl)cc1 (stereo not given),.,-7%,-29%
Cc1ccccc1-n1c(-c2ccoc2C)n[nH]c1=S,.,-10%,-13%
Cn1c(CN2CCOCC2)nnc1SCC(=O)NCCc1ccccc1,-4,2%,-9%
CC1CCN(C(=O)Cn2c(SCC(=O)Nc3nccs3)nc3ccccc32)CC1,?,-13%,-14%
COc1ccc(S(=O)(=O)n2nc(-c3cc(OC)c(OC)c(OC)c3)cc2N)cc1OC,-9,5%,-11%
Cc1ccsc1C1Nc2ccccc2C(=O)N1O (stereo not given),.,-9%,18µM*
CC(=NCCCNC1CCCCC1)C1=C(O)CC(C)(C)CC1=O,22,28µM*,-4%
COc1ccccc1[C@@H]1C(c2ccc(F)cc2)=NN(c2ccc(Br)cc2)[C@H]1C(=O)N1CCOC1=O,.,?,-19%
O=C(Nc1ncn[nH]1)c1ccc(Cl)cc1Cl,.,-5%,.
Cn1c(/C(C#N)=C(\O)c2ccc([N+](=O)[O-])cc2)nc2ccccc21,.,2%,.
O=C(c1ccc(Nc2nc3ccccc3n3nnnc23)cc1)N1CCN(c2ccc(F)cc2)CC1,-5,.,.

# Screens from PubChem.
